From PubChem
Shown are actives, neighbours in structure and some others; about 2% of the full set was active somewhere.
CHRM4 antagonist: antagonists of human muscarinic M4 receptor (CHRM4). CHO-hM4 cells, ACh EC80, Fluo-8 calcium fluorescence. 0.73% of 360,000 active. inhibition, % at 3 µM;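 active = inhibition above its plate's cutoff, the mean inhibition of sample wells plus 3 SD, cut at about 27% in these data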;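 also: 0% = acetylcholine EC80 with DMSO and 100% = DMSO without agonist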
Target sequence (P08173 whole entry, looked up): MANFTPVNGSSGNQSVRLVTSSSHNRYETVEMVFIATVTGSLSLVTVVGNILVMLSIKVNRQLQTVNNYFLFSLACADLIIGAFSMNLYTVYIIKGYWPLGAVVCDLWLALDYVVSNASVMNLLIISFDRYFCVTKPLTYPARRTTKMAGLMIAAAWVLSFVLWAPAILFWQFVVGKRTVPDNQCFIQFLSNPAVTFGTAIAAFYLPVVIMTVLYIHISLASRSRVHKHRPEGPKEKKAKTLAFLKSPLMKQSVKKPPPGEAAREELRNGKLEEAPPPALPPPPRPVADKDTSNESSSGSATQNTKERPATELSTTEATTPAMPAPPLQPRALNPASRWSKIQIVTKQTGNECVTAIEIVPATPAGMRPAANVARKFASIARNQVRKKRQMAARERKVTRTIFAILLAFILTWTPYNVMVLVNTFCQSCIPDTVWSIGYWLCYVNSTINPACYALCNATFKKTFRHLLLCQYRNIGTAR
M1 ag parental: nonselective activator or artifact in parental CHO-K1 cells. AID 602248. 0.48% of 360,000 active. Fluo-8 calcium fluorescence; scaled to maximal ATP response, vehicle zero. activation, % at 3 µM; in the data active = activation above about 15%;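 also: untransfected CHO-K1 host cells lacking M1 receptor as counterscreen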
CHRM4 agonist: agonists of human muscarinic M4 receptor (CHRM4) | P08173 | CHO-K1 hM4/Gqi5, Fluo-8 calcium fluorescence; vehicle 0%, full acetylcholine response 100% | activation, % at 3 µM | 0.14% of 360,000 active | AID 624127;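 active = activation above the run mean over all test wells plus 3 SD, cut at about 32% in these data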;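 also: peak over basal fluorescence ratio per well then scaled between controls; 0% = DMSO wells and 100% = acetylcholine at EC100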
CHO-K1 Ca antag: nonselective inhibitor or artifact in parental CHO-K1 cells; ATP-induced calcium, Fluo-8 fluorescence; inhibition, % at 3 µM; 0.6% of 360,000 active; AID 602250;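 active = inhibition above a per-plate cutoff, the plate's mean sample inhibition plus 3 SD, cut at about 24% in these data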;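 also: 0% = DMSO plus EC80 ATP and 100% = DMSO alone without ATP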
M1 PAM parental: nonselective activator or artifact in parental CHO-K1 calcium assay; ATP EC20, Fluo-8 calcium fluorescence; 0% at ATP EC20, 100% at ATP max; activation, % at 3 µM; 0.02% of 360,000 active;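 active = activation above the run cutoff, the mean activation of all test compounds plus 3 SD, cut at about 40% in these data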;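 also: peak over basal fluorescence ratio in a 140 s read after ATP addition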
M4 PAM: CHRM4 positive allosteric modulation | P08173 | CHO-K1 hM4/Gqi5, Fluo-8 calcium fluorescence, ACh EC20; 0% = ACh EC20, 100% = maximal ACh | activation, % at 3 µM | 0.4% of 360,000 active | AID 624126;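 active = activation above its plate's cutoff, the mean activation of sample wells plus 3 SD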
Active calls of the source: *.

SMILES	CHRM4 antagonist	M1 ag parental	CHRM4 agonist	CHO-K1 Ca antag	M1 PAM parental	M4 PAM
Cc1cc(C(=O)NC2CCCc3c2cnn3-c2ccc(C(C)(C)C)cc2)nn1C (centres undefined)	20	12	12	25*	-10	-9
CN(C)CCCCOc1ccccc1F	-5	0	-1	-20	-7	-4
O=C(c1ccc(S(=O)(=O)Nc2ccc(F)cc2)cc1)N1CCN(c2ccccn2)CC1	17	17*	20	10	-12	-21
CC(=O)c1ccc(N2CCN(C(=O)/C=C/c3ccc(S(=O)(=O)NCc4ccco4)cc3)CC2)cc1	38*	10	21	5	-3	-28
COC(=O)c1cc(CNC(=O)c2ccccc2OCc2c(C)noc2C)ccc1OC	1	2	5	-11	-8	18*
CC(O)CNc1cnccn1 (centres undefined)	-17	0	1	-7	16	10
Cc1nn(C)c(NC(=O)c2ccccc2Cl)c1Br	-11	3	2	-16	17	4
COc1ccc(C2C(C(=O)N3CCN(C)CC3)c3ccccc3C(=O)N2C2CCCCC2)cc1 (centres undefined)	-9	1	2	-4	18	22*
O=C(OC1CCOC1=O)c1ccc(CO)cc1 (centres undefined)	3	1	1	-16	9	-3
CCCCCN(C(=O)CCC(=O)OCC(=O)NCCc1ccccc1)c1c(N)n(CCCC)c(=O)[nH]c1=O	-3	1	0	-13	21	1
COc1ccc(-n2nc([N+](=O)[O-])c(=NC3CCN(Cc4ccccc4)CC3)n2O)cc1	28*	1	0	-12	20	-18
O=C(NCC1CCCO1)c1ccc(NC(=O)c2ccc([N+](=O)[O-])cc2)cc1 (centres undefined)	-9	2	6	3	-5	13*
CSc1ccc(CN2CCC(Oc3cccc(C(=O)N4CCCC4)c3)CC2)cc1	55*	2	5	2	-1	-16
CC(C)C[C@H]1CNC(=O)C(=O)N1C[C@@H]1CCCN1C[C@H](Cc1ccccc1)N1C[C@H](Cc2ccccc2)N(CC2CCCCC2)C(=O)C1=O	-9	0	4	4	10	-1
NC(=O)C1CCN(CC(=O)NC(=O)NC2CCCC2)CC1	-6	0	2	-5	-12	20*
c1ccc(CNc2nc(-c3ccccn3)nc3ccccc23)cc1	-7	2	9	0	-10	10
O=C(C1CCN(S(=O)(=O)c2cc(Cl)ccc2Cl)CC1)N1CCOCC1	-13	0	2	9	-4	-3
COc1ccc(NC(=O)CSc2nc(C)cs2)c(OC)c1	-6	2	1	-24	24	4
COc1ccc(S(=O)(=O)N2CC=C(c3ccccc3)CC2)cc1OC	-9	1	5	1	-10	0
COc1ccc(NS(=O)(=O)c2cccc(NC(=O)c3ccc(Cl)nc3)c2)cc1	24	12	15	43*	-8	-12
Cc1ccc(CN(C)C(=O)CCNC(=O)c2ccc(Cl)cc2)o1	5	0	0	-4	-4	-2
CCN(Cc1ccccc1)C(=O)C1CCN(C(=O)Nc2ccccc2)CC1	3	1	2	-6	11	2
O=C1c2ccccc2CCc2ccccc21	-6	-1	-1	-5	7	6
O=C(Nc1ccccc1C(=O)N1CCCCC1)c1ccccc1C(F)(F)F	-7	6	1	1	7	5
Cc1ccccc1S(=O)(=O)NC(=O)C1(C)CCN1C(=O)CC1CCCC1 (centres undefined)	-7	0	1	-6	15	6
SMILES	CHRM4 antagonist	M1 ag parental	CHRM4 agonist	CHO-K1 Ca antag	M1 PAM parental	M4 PAM
Clc1ccc(OCc2nnc(SCCN3CCCCC3)n2Cc2ccco2)cc1	58*	0	1	18	-9	-27
O=C(O)c1c(-c2ccccc2)c2oc3ccccc3c2[nH]c1=O	5	0	0	29*	-5	6
CC1=CC(C)(C)N(C(=O)CSc2nnc(-c3ccc(C)cc3)o2)c2ccc(C)cc21	3	0	-2	-9	7	-12
CN1CCN(C(=S)NC(=O)c2ccc(Cl)cc2)CC1	-16	0	1	-3	17	23*
CCN(CC)C(=O)C1=C(C)N(Cc2ccc(C(C)(C)C)cc2)C(=O)C(CC(=O)NCC2CCCCC2)C1 (centres undefined)	-16	1	2	-16	19	1
COc1cccc(NC(=S)NNC(=O)c2c([N+](=O)[O-])c(C)nn2C)c1	4	0	1	-2	-7	34*
Cc1ccc(N2CCN(C(=S)Nc3ccccc3)CC2)cc1	-5	22*	5	4	3	-4
Cc1c(NC(=S)NC(NC(=O)CC(C)C)C(Cl)(Cl)Cl)c(=O)n(-c2ccccc2)n1C (centres undefined)	-2	1	1	-13	13	-3
CCCCNC(=S)N1CCC(Cc2ccccc2)CC1	7	1	2	-1	8	-10
Cc1nc2nc(SCC(=O)NCCCN3CCCC3)nn2c(C)c1Cc1ccccc1Cl	27*	0	1	-10	8	-20
Cn1cc(C(=O)c2cccc(Cl)c2Cl)cc1C#N	-5	0	1	7	10	-3
O=C(Nc1cc(Cl)cc(Cl)c1)c1cccnc1	-3	18*	3	4	8	-2
N#Cc1cc2ccccc2nc1SCc1ccccn1	6	12	52*	-29	-8	-13
Cc1ccc(-c2nnn(C/C(N)=N/O)n2)cc1	-2	0	1	-14	15	-5
COc1ccc(C(=O)c2ccccc2O)c(O)c1	4	0	-1	24*	-4	-5
O=C(NCc1ccco1)c1ccccc1NS(=O)(=O)c1ccc(Cl)s1	-4	8	7	6	7	-9
CC(C)[C@H](NC(=O)OCc1ccccc1)C(=O)OCC(=O)NC1CCCCC1	0	0	1	-12	2	1
COc1cccc(CN2CC(C(=O)N(C)C3CCOCC3)CCC2=O)c1 (centres undefined)	5	0	0	30*	-6	-2
O=C(NCc1cccc(F)c1)c1cccc2c1C(=O)c1ccc(N3CCCC3)cc1S2(=O)=O	13	13	80*	-7	13	-16
NC(=O)c1ccc[n+](CCC[n+]2cccc(C(N)=O)c2)c1	-16	0	1	-16	15	16
